In PubChem BioAssay (Tox21) one finds Potency and max activation data, which are given here for ten molecules.

A number with no mark means an inactive call. Inconclusive results are not listed. Active and inactive are the calls of the source. Calls follow the shape of the dose curve; as a rule, active = well fitted curve in the direction sought with a large enough effect in the repeat runs; inconclusive = weak or mixed curves; inactive = no such curve, though single readings can be large; an effect the other way counts as inactive or inconclusive.

Experiment [1] can be described thus: Human pregnane X receptor (PXR) small molecule agonists, qHTS cell viability counter screen (AID 1346977). Also: nearly all actives have a fitted effect of over 50% in size. The procedure, abridged:
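PXR-Luc HepG2 cells (2,000/well, 5% charcoal-stripped FBS) preincubated 5 hr, then exposed to compounds 24 hr at 37 C. Viability read in the same wells by CellTiter-Fluor fluorescence, reagent added at 23 hr, 1 hr incubation.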

Experiment [2] is described as follows: Caspase-3/7 induction in HepG2 cells by small molecules, qHTS assay (AID 1346978). Also: nearly all actives have a fitted effect of over 15% in size. The gist of the method: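 Wild-type HepG2 cells (2,000/well) were settled 5 h at 37 C, 5% CO2, then exposed to compounds in DMSO for 17 h. Caspase-3/7 activity was read by luminescence 30 min after adding Caspase-Glo 3/7 reagent at room temperature.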
(qHTS replaces the single test concentration by a dilution series.)

Experiment [3] in a line: Caspase-3/7 induction in CHO-K1 cells by small molecules, qHTS cell viability counter screen (AID 1346979). Also: nearly all actives have a fitted effect of over 35% in size. The gist of the method:
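Wild-type CHO-K1 cells (1,500/well) treated with compound after 5 h plating; after 16 h at 37C, viability read as CellTiter-Fluor fluorescence following 1 h reagent incubation, in the same wells as the caspase read.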

Experiment [4] can be described thus: Caspase-3/7 induction in CHO-K1 cells by small molecules, qHTS assay (AID 1346980). Also: nearly all actives have a fitted effect of over 15% in size. The gist of the method: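 Wild-type cells were seeded at 1,500 per well and settled 5 hr at 37 C, 5% CO2, then exposed to DMSO-dissolved compounds for 17 hr. Caspase-Glo 3/7 reagent was added, and luminescence was read after 30min at room temperature.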
Experiment [5] can be described thus: Caspase-3/7 induction in HepG2 cells by small molecules, qHTS cell viability counter screen (AID 1346981). Also: series mostly up to about 92 µM; nearly all actives have a fitted effect of over 30% in size. The procedure, abridged:
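CellTiter-Fluor fluorescence measured viability in the same wells used for Caspase-Glo 3/7. HepG2 (wild type) at 2,000 cells/well were pre-incubated 5 hr, dosed, and given reagent at 16 hr, with 1 hr further at 37C.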

For experiment [6], the target named is Cytochrome P450 2C9 (Homo sapiens) (UniProt P11712). The experiment can be described thus: Cytochrome P450 Family 2 Subfamily C Member 9 (CYP2C9) small molecule antagonists: luciferase reporter qHTS assay (AID 1671198). Also: nearly all actives have a fitted effect of over 50% in size. Also: potency is read from the fitted curve at half-maximal effect. The gist of the method:
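CYP2C9 activity was measured with a P450-Glo proluciferin substrate. Enzyme–substrate mix was held with compound for 10 min at room temperature, then NADPH regeneration solution was added for 1 h at 37C. Luciferin product was read as luminescence.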
Background: A reporter such as luciferase makes a cellular process visible.

For experiment [7], the target named is Cytochrome P450 1A2 (Homo sapiens) (UniProt P05177). The experiment can be described thus: Cytochrome P450 Family 1 Subfamily A Member 2 (CYP1A2) small molecule antagonists: luciferase reporter qHTS assay (AID 1671199). Also: nearly all actives have a fitted effect of over 50% in size. Also: potency is read from the fitted curve at half-maximal effect. The gist of the method:
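Luminescence from luciferin formed by CYP1A2 from a proluciferin substrate, read 20 min after detection reagent. Compound was pre-incubated 10 min with enzyme-substrate, and reaction started with NADPH regeneration solution for 1 h at room temperature; furafylline control.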

The target in experiment [8] is Cytochrome P450 3A4 (Homo sapiens) (UniProt P08684). The experiment can be described thus: Cytochrome P450 Family 3 Subfamily A Member 4 (CYP3A4) small molecule antagonists: luciferase reporter qHTS assay (AID 1671201). Also: nearly all actives have a fitted effect of over 50% in size. Also: potency is read from the fitted curve at half-maximal effect. The gist of the method:
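P450-Glo CYP3A4 luminescent assay: compounds preincubated 10 min at room temperature with enzyme and proluciferin substrate, NADPH regeneration added, 1 h room-temperature reaction, stopped with luciferin detection reagent; luminescence read after 20 min. Ketoconazole positive control.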

For experiment [9], the target named is Cytochrome P450 2D6 (Homo sapiens) (UniProt P10635). The experiment can be described thus: Cytochrome P450 Family 2 Subfamily D Member 6 (CYP2D6) small molecule antagonists: luciferase reporter qHTS assay (AID 1671196). Also: nearly all actives have a fitted effect of over 50% in size. Also: potency is read from the fitted curve at half-maximal effect. The gist of the method:
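CYP2D6 activity was followed as luminescence from its luciferin product after a 1 h NADPH-driven reaction at room temperature. Enzyme-substrate mix and compound were pre-incubated for 10 min, and the signal was read 20 min after adding detection reagent.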

Experiment [10] concerns the target Cytochrome P450 2C19 (Homo sapiens) (UniProt P33261). The experiment in a line: Cytochrome P450 Family 2 Subfamily C Member 19 (CYP2C19) small molecule antagonists: luciferase reporter qHTS assay (AID 1671197). Also: series mostly up to about 120 µM; nearly all actives have a fitted effect of over 65% in size. The gist of the method:
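Quantitative high-throughput screen of the Tox21 library using CYP2C19 with proluciferin substrate. Reaction: NADPH regeneration, 37C, 1 h, after 10 min compound preincubation at room temperature. Readout: luminescence.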

Experiment [11] has as its target Nuclear receptor subfamily 1 group I member 2 (Rattus norvegicus) (UniProt Q9R1A7). The experiment can be described thus: Rat pregnane X receptor (rPXR) activation by small molecules, qHTS assay (AID 1346983). Also: nearly all actives have a fitted effect of over 20% in size. The conditions noted are these: rPXR luciferase reporter cells, One-Glo luminescence, 24 h; max activation: hits give high values. The gist of the method: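 Cell-based rPXR luciferase reporter assay, 2,000 cells per well, rested 5hr at 37 C before compound addition in DMSO, then 24 hr at 37 C. One-Glo reagent was added and luminescence read after 30 min at room temperature.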

The target in experiment [12] is Voltage-gated inwardly rectifying potassium channel KCNH2 (Homo sapiens) (UniProt Q12809). The experiment can be described thus: Human Ether-a-go-go-Related Gene (hERG) channel small molecule antagonists: fluorescence cell-based qHTS assay (AID 1671200). The gist of the method:
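hERG-U2OS cells plated overnight at 37 C, loaded with FluxOR II dye 1 h at RT in dark; after 10 min, thallium stimulus added. Fluorescence (480/540 nm) read kinetically for 2 min at 1 s intervals.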

The target in experiment [13] is Nuclear receptor subfamily 1 group I member 2 (Homo sapiens) (UniProt O75469). The experiment in a line: CYP3A4 induction through human pregnane X receptor (PXR) by small molecules, qHTS assay (AID 1346984). Also: nearly all actives have a fitted effect of over 40% in size. The gist of the method:
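Read-out is luminescence after One-Glo addition, following a 3 hr, 37C incubation with Luciferin-IPA CYP3A4 substrate (3uM final). Before that, compounds were on DPX-2 cells (HepG2 co-transfected with PXR element plus CYP3A4-promoter luciferase) for 24 hr at 37C.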

The target is the same in experiment [14]. The experiment can be described thus: Human pregnane X receptor (PXR) activation by small molecules, qHTS assay (AID 1346985). Also: nearly all actives have a fitted effect of over 40% in size. The procedure, abridged: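 DPX-2 cells (HepG2 co-transfected with a PXR response element and a CYP3A4-promoter luciferase construct) were seeded at 2,000 per well, rested 5 hr at 37C, then exposed to DMSO-dissolved compounds for 24 hr. Activation was read as luciferase luminescence.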
% is scaled to controls: 0 for no effect and ±100 for the full control effect.

Nuclear receptor subfamily 1 group I member 2 (Rattus norvegicus), sequence (Q9R1A7 whole entry, looked up): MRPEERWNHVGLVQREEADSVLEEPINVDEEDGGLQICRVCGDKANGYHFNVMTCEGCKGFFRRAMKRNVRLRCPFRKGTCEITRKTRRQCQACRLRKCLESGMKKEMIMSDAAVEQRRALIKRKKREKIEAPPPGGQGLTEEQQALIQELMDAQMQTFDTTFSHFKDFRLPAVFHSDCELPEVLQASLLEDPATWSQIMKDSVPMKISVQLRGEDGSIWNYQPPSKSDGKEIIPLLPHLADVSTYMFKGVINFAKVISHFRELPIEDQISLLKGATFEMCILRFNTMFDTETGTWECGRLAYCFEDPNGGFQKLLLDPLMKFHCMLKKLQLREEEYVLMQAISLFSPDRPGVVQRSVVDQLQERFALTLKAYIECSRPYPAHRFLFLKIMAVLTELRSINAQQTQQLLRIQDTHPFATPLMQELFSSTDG
Cytochrome P450 2D6 (Homo sapiens), sequence (P10635 whole entry, looked up): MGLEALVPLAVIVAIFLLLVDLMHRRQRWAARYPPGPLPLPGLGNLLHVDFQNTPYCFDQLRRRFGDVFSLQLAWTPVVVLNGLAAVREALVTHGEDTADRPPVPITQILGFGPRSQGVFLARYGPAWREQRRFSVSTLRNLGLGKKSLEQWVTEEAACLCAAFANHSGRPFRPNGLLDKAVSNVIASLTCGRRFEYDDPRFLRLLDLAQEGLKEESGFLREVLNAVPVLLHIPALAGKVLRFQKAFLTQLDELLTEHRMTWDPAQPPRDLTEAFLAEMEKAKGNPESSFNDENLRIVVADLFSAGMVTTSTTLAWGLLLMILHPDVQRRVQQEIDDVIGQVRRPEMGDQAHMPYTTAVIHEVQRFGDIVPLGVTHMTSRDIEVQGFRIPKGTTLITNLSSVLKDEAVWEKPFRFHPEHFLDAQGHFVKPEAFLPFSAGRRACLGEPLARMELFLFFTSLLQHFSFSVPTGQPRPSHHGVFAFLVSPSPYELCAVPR
Cytochrome P450 3A4 (Homo sapiens), sequence (P08684 whole entry, looked up): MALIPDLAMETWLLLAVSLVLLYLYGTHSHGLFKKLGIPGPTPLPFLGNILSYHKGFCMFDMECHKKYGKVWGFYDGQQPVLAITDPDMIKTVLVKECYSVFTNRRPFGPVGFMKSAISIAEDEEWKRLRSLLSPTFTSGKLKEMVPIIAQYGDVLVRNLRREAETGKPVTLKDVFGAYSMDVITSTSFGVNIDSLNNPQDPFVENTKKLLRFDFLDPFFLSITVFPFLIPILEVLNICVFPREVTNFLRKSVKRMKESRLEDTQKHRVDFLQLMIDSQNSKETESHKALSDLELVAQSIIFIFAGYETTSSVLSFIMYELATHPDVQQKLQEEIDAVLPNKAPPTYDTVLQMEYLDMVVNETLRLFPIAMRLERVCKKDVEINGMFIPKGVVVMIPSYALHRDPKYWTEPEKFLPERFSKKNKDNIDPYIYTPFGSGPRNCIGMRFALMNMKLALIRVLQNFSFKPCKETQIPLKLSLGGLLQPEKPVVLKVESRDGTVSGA
Cytochrome P450 2C9 (Homo sapiens), sequence (P11712 whole entry, looked up): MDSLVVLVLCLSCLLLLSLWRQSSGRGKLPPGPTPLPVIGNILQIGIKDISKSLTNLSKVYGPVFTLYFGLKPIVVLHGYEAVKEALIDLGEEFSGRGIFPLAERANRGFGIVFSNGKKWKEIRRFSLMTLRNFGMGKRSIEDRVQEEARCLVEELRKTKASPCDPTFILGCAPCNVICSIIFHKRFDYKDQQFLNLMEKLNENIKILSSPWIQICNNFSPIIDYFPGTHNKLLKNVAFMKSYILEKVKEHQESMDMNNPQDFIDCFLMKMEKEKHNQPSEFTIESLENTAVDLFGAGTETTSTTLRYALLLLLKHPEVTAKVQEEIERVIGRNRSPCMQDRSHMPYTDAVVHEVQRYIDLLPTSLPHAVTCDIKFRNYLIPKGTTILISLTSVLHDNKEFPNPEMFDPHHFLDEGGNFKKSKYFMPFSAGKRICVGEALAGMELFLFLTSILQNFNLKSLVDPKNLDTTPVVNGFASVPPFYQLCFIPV
Cytochrome P450 2C19 (Homo sapiens), sequence (P33261 whole entry, looked up): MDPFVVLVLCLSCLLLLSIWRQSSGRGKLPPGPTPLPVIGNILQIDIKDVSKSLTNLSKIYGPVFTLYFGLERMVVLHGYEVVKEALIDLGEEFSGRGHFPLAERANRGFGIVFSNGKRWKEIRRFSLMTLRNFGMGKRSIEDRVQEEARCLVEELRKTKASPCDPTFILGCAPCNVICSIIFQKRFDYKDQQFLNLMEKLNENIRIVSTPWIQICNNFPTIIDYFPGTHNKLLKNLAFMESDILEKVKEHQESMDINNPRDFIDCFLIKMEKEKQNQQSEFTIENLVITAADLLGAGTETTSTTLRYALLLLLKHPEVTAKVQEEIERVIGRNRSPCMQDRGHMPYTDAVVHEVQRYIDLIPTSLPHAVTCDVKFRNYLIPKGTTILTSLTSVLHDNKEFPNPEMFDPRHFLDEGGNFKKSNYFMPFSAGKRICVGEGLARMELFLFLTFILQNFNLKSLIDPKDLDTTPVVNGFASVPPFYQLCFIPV
Cytochrome P450 1A2 (Homo sapiens), sequence (P05177 whole entry, looked up): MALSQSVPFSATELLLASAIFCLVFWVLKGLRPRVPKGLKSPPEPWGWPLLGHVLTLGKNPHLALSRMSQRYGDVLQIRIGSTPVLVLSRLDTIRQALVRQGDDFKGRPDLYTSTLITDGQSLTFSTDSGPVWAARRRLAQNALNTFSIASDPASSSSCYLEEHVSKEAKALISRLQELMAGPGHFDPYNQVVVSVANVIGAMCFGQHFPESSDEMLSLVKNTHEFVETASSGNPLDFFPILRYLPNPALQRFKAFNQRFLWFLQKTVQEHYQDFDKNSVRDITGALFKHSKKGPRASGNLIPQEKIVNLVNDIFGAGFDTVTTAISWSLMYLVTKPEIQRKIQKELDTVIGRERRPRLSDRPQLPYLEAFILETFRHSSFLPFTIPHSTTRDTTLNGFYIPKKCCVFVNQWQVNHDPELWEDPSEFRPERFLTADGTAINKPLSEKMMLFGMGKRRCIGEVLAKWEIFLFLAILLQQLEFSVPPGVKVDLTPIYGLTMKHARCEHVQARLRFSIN
Voltage-gated inwardly rectifying potassium channel KCNH2 (Homo sapiens), sequence (Q12809 whole entry, looked up): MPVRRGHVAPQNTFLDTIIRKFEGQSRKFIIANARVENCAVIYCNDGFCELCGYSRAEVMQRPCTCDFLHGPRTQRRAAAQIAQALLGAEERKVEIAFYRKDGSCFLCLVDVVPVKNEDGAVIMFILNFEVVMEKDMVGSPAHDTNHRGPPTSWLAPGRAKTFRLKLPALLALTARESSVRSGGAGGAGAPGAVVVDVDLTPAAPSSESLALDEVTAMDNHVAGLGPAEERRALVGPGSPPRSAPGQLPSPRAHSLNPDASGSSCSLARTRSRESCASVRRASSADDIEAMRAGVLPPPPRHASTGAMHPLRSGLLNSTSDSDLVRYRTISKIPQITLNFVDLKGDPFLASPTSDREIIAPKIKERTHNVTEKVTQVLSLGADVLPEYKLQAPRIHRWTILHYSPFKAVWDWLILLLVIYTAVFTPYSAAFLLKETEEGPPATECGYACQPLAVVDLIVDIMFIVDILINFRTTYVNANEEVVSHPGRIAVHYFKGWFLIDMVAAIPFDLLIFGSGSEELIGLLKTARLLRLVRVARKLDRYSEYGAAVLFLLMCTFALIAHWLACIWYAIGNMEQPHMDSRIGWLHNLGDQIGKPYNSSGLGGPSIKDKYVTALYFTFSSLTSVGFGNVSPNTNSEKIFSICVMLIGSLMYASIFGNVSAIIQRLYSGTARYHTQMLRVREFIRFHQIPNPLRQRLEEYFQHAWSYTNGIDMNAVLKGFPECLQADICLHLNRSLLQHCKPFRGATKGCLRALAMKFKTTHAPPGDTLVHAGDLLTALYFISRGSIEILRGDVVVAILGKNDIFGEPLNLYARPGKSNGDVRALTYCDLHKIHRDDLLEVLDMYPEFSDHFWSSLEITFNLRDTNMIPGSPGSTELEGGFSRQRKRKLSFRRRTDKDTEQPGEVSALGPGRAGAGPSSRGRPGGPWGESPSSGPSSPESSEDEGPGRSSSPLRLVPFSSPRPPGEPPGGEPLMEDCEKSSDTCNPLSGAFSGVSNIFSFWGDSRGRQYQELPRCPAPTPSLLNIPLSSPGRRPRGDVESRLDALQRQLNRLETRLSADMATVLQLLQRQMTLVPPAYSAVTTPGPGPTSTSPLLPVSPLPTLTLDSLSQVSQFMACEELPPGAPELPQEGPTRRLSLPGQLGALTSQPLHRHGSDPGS

In the case of `O=C1CCCCCCCCCCCC(=O)OCCO1`, the Potency entry in [1], in experiment [2], in experiment [3], in experiment [4] and in experiment [5] was “inactive” each time. Also, the Potency in experiment [6] was 63.3 µM (active); in [7], 39.9 µM (active); in experiment [8], 35.6 µM (active).
`Cc1cc(C(=O)O)ccc1[N+](=O)[O-]`: the Potency entry in [1], in [2], in experiment [3], in [4], in experiment [5] and in experiment [6] was “inactive” throughout. Moreover, the Potency result in experiment [8] was “inactive”. In addition, the Potency in experiment [9] was 56.5 µM (active); in experiment [7] it was 40 µM (active).
On to `CC[N+]1(CC)CCC(=C(c2ccccc2)c2ccccc2)C1C` (stereo not drawn), for which the Potency result in [1], in experiment [2], in experiment [3], in experiment [4], in experiment [5] and in experiment [10] was “inactive” throughout. Besides, the Potency result in experiment [6], in experiment [7] and in experiment [8] was “inactive” throughout.
Consider `CN(Cc1ccc(C(C)(C)C)cc1)Cc1cccc2ccccc12`, for which the Potency result in [1], in [2], in [3], in experiment [4], in [5] and in experiment [8] was “inactive” in each case. The max activation in [11] was 1.25%. In [9], the Potency was 0.347 µM (active).
As to `C=CC1CC2C=CC1C2` (stereo not drawn), the Potency result in experiment [1], in experiment [2], in [3], in experiment [4], in experiment [5] and in experiment [9] was “inactive” in each case. For the same molecule, the Potency result in experiment [6], in experiment [7], in experiment [12] and in experiment [8] was “inactive” each time.
On to `O=C(NCCO[N+](=O)[O-])c1cccnc1`, for which the Potency result in experiment [1], in experiment [2], in experiment [3], in experiment [4], in experiment [5] and in experiment [6] was “inactive” each time. Besides, in experiment [7], the Potency entry was “inactive”. Further, the max activation in experiment [11] was -6.7%.
As for `O=P(O)(OCc1ccccc1)OCc1ccccc1`, the Potency entry in experiment [1], in experiment [2], in [3], in experiment [4], in experiment [5] and in experiment [9] was “inactive” each time. Moreover, the Potency result in experiment [10], in experiment [7], in experiment [12] and in experiment [8] was “inactive” throughout. Moreover, the Potency in [6] was 22.4 µM (active).
`O=C(O)C(S)C(S)C(=O)O` (stereo not drawn): the Potency entry in [1], in experiment [2], in experiment [3], in experiment [4], in [5] and in [13] was “inactive” throughout. Also, the Potency entry in experiment [14], in [9], in experiment [10], in experiment [7], in [12] and in [8] was “inactive” each time. The max activation in experiment [11] is -9.28%.
As for `CCCCO`, the Potency result in experiment [1], in experiment [2], in experiment [3], in experiment [4], in experiment [5] and in experiment [12] was “inactive” throughout. Further, the max activation in experiment [11] was -3.27%.
Consider `CC(COCCO)OCCO` (stereo not drawn), for which the Potency entry in experiment [1], in experiment [2], in experiment [3], in experiment [4], in experiment [5] and in experiment [10] was “inactive” in each case. Also, the Potency result in [6], in experiment [7], in experiment [12] and in [8] was “inactive” throughout.
